# DAX1 inh: inhibits human nuclear receptor DAX1; P51843; HEK293 Gal4-DAX1 luciferase reporter, luminescence; inhibition, % at 6.75 µM; 340,000 compounds, 0.99% hits;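 active means inhibition above the mean over all tested compounds plus 3 SD, cut at about 4.2% in these data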;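 further: 0% = DAX1-transfected cells with DMSO and 100% = empty-vector control cells with DMSO; inhibition shows as a rise in luminescence from relieved DAX1 repression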
# FXN GAA850 act: frataxin GAA850 promoter activation; AID 540364; 360,000 compounds, 0.56% hits; HEK293 lucGAA850 FXN promoter luciferase reporter, 24 h; percent of 10 µM SAHA response; activation, % at 6 µM;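 active means activation above the average of all compounds screened plus 3 SD, cutoff fixed separately per campaign, cut at about 7.5% in these data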;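 further: 0% = DMSO wells and 100% = 10 µM SAHA wells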
# HSF1 inh: HSF1 inhibition | AID 2098 | NIH3T3-HGL HSE-luciferase, MG132-induced, luminescence 8 h; hits give low values | 300,000 compounds, 0.77% hits | activity change, negative = inhibition, % at 7.5 µM (by protocol);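 active means more than half of replicate wells show activity change below -50%, luminescence cut by over half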;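 further: luciferase reports HSF-1 transcriptional activity via heat shock element; 0% = median of DMSO wells and -100% = zero luminescence signal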
# HSP90 inh: inhibitors of HSP90 luciferase refolding in rabbit reticulocyte lysate; 290,000 compounds, 0.91% hits; inhibition, % at 5.6 µM; luciferase refolding luminescence, 3 h;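 active means inhibition above the screen-wide mean plus 3 SD, computed separately per campaign, cut at about 16% in these data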;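 further: 0% = DMSO wells and 100% = 60 µM geldanamycin wells; inhibitors lower the luminescence because luciferase stays unfolded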
# AHR activator: activates the human aryl hydrocarbon receptor; P35869; AHR-responsive luciferase reporter cells, luminescence; activation, % at 5 µM; 320,000 compounds, 2.5% hits; in the data active means activation above about 47%;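 further: 0% = vehicle wells and 100% = reference agonist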
# Target sequence (P35869 whole entry, looked up): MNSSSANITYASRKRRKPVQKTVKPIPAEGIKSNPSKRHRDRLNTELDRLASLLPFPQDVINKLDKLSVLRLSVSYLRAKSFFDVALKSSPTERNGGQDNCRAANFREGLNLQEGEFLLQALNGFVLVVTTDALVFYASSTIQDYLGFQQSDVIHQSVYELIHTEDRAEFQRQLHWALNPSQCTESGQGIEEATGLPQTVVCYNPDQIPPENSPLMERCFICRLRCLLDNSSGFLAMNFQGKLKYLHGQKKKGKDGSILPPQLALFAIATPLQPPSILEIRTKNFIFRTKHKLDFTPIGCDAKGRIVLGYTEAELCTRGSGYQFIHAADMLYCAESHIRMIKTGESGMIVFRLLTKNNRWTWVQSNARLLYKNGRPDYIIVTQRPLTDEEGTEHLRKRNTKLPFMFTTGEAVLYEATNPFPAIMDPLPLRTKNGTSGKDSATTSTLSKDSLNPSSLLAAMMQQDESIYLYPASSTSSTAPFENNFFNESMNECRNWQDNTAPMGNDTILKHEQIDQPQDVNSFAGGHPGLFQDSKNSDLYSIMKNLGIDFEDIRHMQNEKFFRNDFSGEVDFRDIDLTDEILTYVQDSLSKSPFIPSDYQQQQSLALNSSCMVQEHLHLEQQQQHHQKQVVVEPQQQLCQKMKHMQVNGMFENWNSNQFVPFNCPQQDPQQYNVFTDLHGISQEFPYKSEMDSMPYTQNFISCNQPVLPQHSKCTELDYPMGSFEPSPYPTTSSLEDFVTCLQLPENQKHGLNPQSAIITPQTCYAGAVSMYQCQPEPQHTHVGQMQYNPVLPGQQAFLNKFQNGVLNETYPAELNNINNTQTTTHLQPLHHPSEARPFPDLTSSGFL
# HSF1 activator: increases HSF-1 driven luciferase reporter signal; NIH3T3-HGL HSF-1 luciferase reporter, MG132, 8 h; 100% = twice DMSO control signal; activation, % at 9 µM; 300,000 compounds, 1.7% hits; AID 504408;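 active means mean replicate activation of at least 50% with a set share of replicates each reaching 50%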;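 further: 0% = median of the neutral control wells and 100% = twice that signal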
# * = called active by the depositor; x = no result shown. An excerpt weighted towards active compounds, which were near 5.9% of everything screened.
SMILES,DAX1 inh,FXN GAA850 act,HSF1 inh,HSP90 inh,AHR activator,HSF1 activator
CCCCc1nc2cc(C(=O)N3CCCC(OCCC)C3)ccc2o1 (stereo unspecified),1.2,2.2,-0.1,-2.3,5.4,14.4
O=C(Nc1ccc(N=Nc2ccccc2)cc1)c1ccccc1Cl,3.3,4.8,31.8,-3.4,-7.4,72.5*
Fc1ccccc1-c1csc(-c2cccnc2)n1,-0.6,2.9,10.4,-4.3,7.8,27.2
COc1cc(/C=N/N=C(\N)c2nonc2N)cc(OC)c1O,4.2*,4.1,4.4,-0.4,-6.1,11.0
C=CCN(C(=O)c1csnn1)C(C(=O)NCc1ccccc1)c1c(F)cccc1Cl (stereo unspecified),-1.3,-0.4,1.7,-7.5,-1.5,-1.3
Cc1nn(Cc2ccccc2Cl)c2sc(C(=O)NCCCn3ccnc3)cc12,-2.0,0.7,-7.4,4.0,49.5*,-9.2
COc1ccc(/C(N)=N/OC(=O)c2cccc([N+](=O)[O-])c2C)cc1,0.1,0.4,2.5,0.9,54.5*,-2.0
COc1ccc(-c2[nH]ncc2C2N=C(N)Nc3nc4ccccc4n32)cc1 (stereo unspecified),-0.5,-0.9,-8.1,-0.9,2.0,4.6
O=C(CSc1nnc(NC2CCCCC2)s1)Nc1ccc2c(c1)C(=O)c1ccccc1C2=O,11.7*,2.9,29.3,-1.9,10.7,47.2
COc1ccc2c(C)nc(Nc3nc(C)c(C)c(=O)[nH]3)nc2c1,3.0,-17.4,15.6,-3.0,-6.9,5.0
CCCCNC(=O)c1onc(CSc2cccc(Cl)c2)c1C(=O)O,0.5,-0.2,-68.5*,-9.7,1.4,-76.4
Cn1c(N/N=C/c2c[nH]c3ccccc23)nc2ccccc21,0.8,2.0,36.5,0.3,56.2*,61.2*
COC(=O)C(Cc1c[nH]c2ccccc12)NC(=O)c1cncc(Br)c1 (stereo unspecified),1.0,4.1,0.3,-5.5,44.4,2.9
CCOc1ccc(NS(=O)(=O)c2ccc3[nH]c(=O)[nH]c3c2)cc1,1.9,2.0,-10.7,-1.9,4.6,4.6
Oc1c(C=C2N=c3ccccc3=N2)sc(=S)n1-c1ccc(F)cc1,0.3,-0.1,23.7,4.7,14.9,22.0
CCc1noc(N)c1C(=O)Nc1ccc(Cl)cc1,0.7,1.5,-3.3,-10.1,76.2*,3.0
CCN(C(=O)COC(=O)[C@H](C)N=C1NS(=O)(=O)c2ccccc21)C1CCS(=O)(=O)C1 (stereo partly specified),-0.4,0.2,x,x,x,x
O=C1C(=Cc2cccc(O)c2O)SC(=S)N1CCCN1CCOCC1,0.8,-0.6,x,x,x,x
NS(=O)(=O)c1ccc(CNC(=S)Nc2ccc(F)c(Cl)c2)cc1,-0.5,0.1,-3.0,-0.5,-1.6,-10.7
O=S(=O)(NCCc1csc(-c2cccnc2)n1)c1cccs1,0.4,0.8,-1.0,3.2,68.7*,-4.6
Cc1nn(C)c(C)c1S(=O)(=O)N(CC(=O)NCCCN1CCC(C)CC1)c1ccc(C(C)C)cc1,0.9,0.4,-4.0,0.6,0.6,0.4
Cc1ccc(C(C)(O)CS(=O)(=O)Cc2ccccc2Cl)cc1 (stereo unspecified),-1.3,0.9,50.7,0.7,2.0,111.9*
COc1ccc(C(=O)CC(=O)C(=O)Nc2cccc([N+](=O)[O-])c2C)cc1,0.0,1.0,18.8,-3.8,-1.1,58.4*
Cc1ccc(Cl)cc1NC1=C/C(=N\S(=O)(=O)c2cccs2)c2ccccc2C1=O,0.2,-0.3,-94.3*,7.5,24.5,-94.7
Cc1ccc(S(=O)(=O)N(C)C)cc1NC(=S)Nc1cccc2ccccc12,1.0,-0.8,-9.4,7.0,58.9*,-30.5
SMILES,DAX1 inh,FXN GAA850 act,HSF1 inh,HSP90 inh,AHR activator,HSF1 activator
CC(=O)Nc1ccc(NC(=O)COC(=O)c2ccc(S(=O)(=O)N(C)c3ccccc3)cc2)cc1,0.2,0.1,x,x,x,x
O=C(CCC1CCN(C(=O)CC2=CCCCC2)CC1)NCc1ccc(F)cc1,-1.6,0.6,x,x,x,x
Cc1cc(C)c2nc(NC(=O)C3CC(=O)N(Cc4ccco4)C3)sc2c1 (stereo unspecified),-1.0,1.8,x,-3.1,25.6,x
Cc1oc2ccc(OC(=O)N3CCOCC3)cc2c1C(=O)OC(C)C,-0.7,-0.1,6.4,-3.8,47.1*,1.8
COc1ccc(C(=O)NNC(=O)c2ccccn2)cc1,-6.1,-11.7,-67.7*,75.5*,-6.7,-75.6
COC(=O)c1ccc(N(CC(=O)NC2CCCC2)C(=O)c2ccc(C)s2)cc1,1.1,-2.3,-5.3,1.0,-2.2,14.5
COc1cccc(C(=O)Nc2ccc(N(C)C)cc2)c1OC,0.7,2.8,35.2,1.2,37.6,70.8*

# Compound activity as filed in PubChem.
